According to PubChem BioAssay (EPA / NIEHS):
Active and inactive are the calls of the source. How the source made its calls: active means hit-call score of the fitted dose curve at least 0.9, where 1 is the maximum; inactive means score below 0.9.

Experiments:
[1] = ATG_GLI_CIS: Attagene CIS-FACTORIAL HepG2 Assay for human Zinc Finger Protein GLI1 (AID 2282945); details: HepG2, Attagene cis-factorial reporter mRNA, GLI element; actives raise or lower the signal
Outline: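 Transiently transfected HepG2 cells report endogenous transcription factor activity via cis-element-driven reporter units. After 24 h compound exposure, reporter mRNA was measured by RT-PCR with capillary electrophoresis; bidirectional fitting against DMSO baseline.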

[2] = ATG_ISRE_CIS: Attagene CIS-FACTORIAL HepG2 Assay for human Interferon Regulatory Factor 1 (IRF1) binding to an Interferon-Stimulated Response Element (ISRE) (AID 2282948); details: HepG2 ISRE cis-reporter (Attagene), mRNA transcription readout; actives raise or lower the signal
Outline: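 Read-out: fluorescent RT-PCR products resolved by capillary electrophoresis, reporting endogenous transcription factor activity via ISRE-driven reporter mRNA in transfected HepG2 cells dosed for 24 h; gain or loss fitted relative to DMSO.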

[3] = ATG_M_32_CIS: Attagene CIS-FACTORIAL HepG2 Assay for M32 Transcription Factor (Internal Marker) (AID 2282949); details: HepG2 Attagene cis-factorial M32 reporter, mRNA; actives raise or lower the signal;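 further: background control marker of the multiplexed CIS panel rather than a real target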
Outline: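 HepG2 transfectants (cis-regulated reporter transcription units) dosed 24 h. Reporter mRNA by RT-PCR plus CE, analysed as gain or loss relative to DMSO.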

[4] = ATG_M_06_CIS: Attagene CIS-FACTORIAL HepG2 Assay for M06 Transcription Factor (Internal Marker) (AID 2282950); details: HepG2 Attagene CIS-FACTORIAL M06 internal marker reporter; actives raise or lower the signal
Outline: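 Measured 24 h post-dosing in transiently transfected HepG2 cells, this internal-marker endpoint reports reporter mRNA via RT-PCR with fluorescent primer extension and capillary electrophoresis. DMSO served as negative control and baseline for bidirectional fitting.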

[5] = target: Hypoxia-inducible factor 1-alpha (Homo sapiens) (UniProt Q16665); assay: ATG_HIF1a_CIS: Attagene CIS-FACTORIAL HepG2 Assay for human Hypoxia Inducible Factor 1 (HIF1A) (AID 2282951); details: HepG2 Attagene cis-factorial HIF1a reporter transcription; actives raise or lower the signal
Outline: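 Endogenous-TF cis reporter readout, human HepG2 cells, 24 h incubation; mRNA detected via RT-PCR and capillary electrophoresis fluorescence; DMSO-normalised bidirectional fitting.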

[6] = target: Hepatocyte nuclear factor 6 (Homo sapiens) (UniProt Q9UBC0); assay: ATG_HNF6_CIS: Attagene CIS-FACTORIAL HepG2 Assay for human Hepatocyte Nuclear Factor 6 (HNF6) (AID 2282952); details: HepG2 Attagene cis-factorial HNF6 reporter transcription; actives raise or lower the signal
Outline: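 Using cis-element reporters in HepG2 liver cells, the assay tracks endogenous factor-driven transcription 24 h post-dosing. Signal comes from 6-FAM-labelled, HpaI-digested RT-PCR fragments, with gain or loss scored against DMSO.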

[7] = target: Heat shock factor protein 1 (Homo sapiens) (UniProt Q00613); assay: ATG_HSE_CIS: Attagene CIS-FACTORIAL HepG2 Assay for human Heat Shock Transcription Factor 1 (HSE) (AID 2282953); details: HepG2 HSE cis-reporter, Attagene RNA transcription; actives raise or lower the signal
Outline: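 Reporter mRNA induction in HepG2 is measured 24 h after dosing, using transiently transfected multiplexed cis-regulated reporter units. Signal comes from capillary electrophoresis of labelled RT-PCR products, with DMSO as negative control.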

[8] = ATG_MRE_CIS: Attagene CIS-FACTORIAL HepG2 Assay for human Metal Responsive Element (MRE) (AID 2282954); details: HepG2 MRE cis-reporter transcription, Attagene multiplex; actives raise or lower the signal
Outline: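 Measured here is mRNA induction from an MRE cis-element reporter in HepG2 after 24 h, quantified by fluorescence of labelled RT-PCR products on capillary electrophoresis; gain- and loss-of-signal fits use DMSO as baseline.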

[9] = ATG_PBREM_CIS: Attagene CIS-FACTORIAL HepG2 Assay for human Phenobarbital-responsive Enhancer Module (PBREM) (AID 2282955); details: HepG2 PBREM cis-reporter, Attagene multiplexed transcription; actives raise or lower the signal
Outline: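 Readout: reporter mRNA, fluorescent RT-PCR fragments separated by capillary electrophoresis. System: HepG2 transiently transfected with cis-regulated reporter units. Exposure: 24 h. Analysis: bidirectional, DMSO baseline.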

[10] = target: Paired box protein Pax-6 (Homo sapiens) (UniProt P26367); assay: ATG_Pax6_CIS: Attagene CIS-FACTORIAL HepG2 Assay for human Paired Box 6 (PAX6) (AID 2282956); details: HepG2 CIS-FACTORIAL PAX6 reporter transcription, RNA readout; actives raise or lower the signal
Outline: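 Readout: reporter transcript fluorescence after RT-PCR and capillary electrophoresis. Cells: HepG2, transiently transfected with cis-regulated MRTUs. Exposure 24 h. Gain or loss of signal fitted bidirectionally relative to DMSO.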

[11] = ATG_PXRE_CIS: Attagene CIS-FACTORIAL HepG2 Assay for human Pregnane X Receptor Element (PXRE) (AID 2282957); details: HepG2 Attagene CIS-FACTORIAL PXRE reporter, mRNA; actives raise or lower the signal
Outline: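 Using HepG2 transfected with multiple reporter transcription units, endogenous factor-driven transcription was scored as reporter mRNA after 24 h exposure.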

[12] = ATG_PPRE_CIS: Attagene CIS-FACTORIAL HepG2 Assay for human Peroxisome Proliferator-activated Response Element (PPRE) (AID 2282958); details: HepG2 PPRE cis-element reporter, Attagene transcription factor profiling; actives raise or lower the signal
Outline: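 After human HepG2 hepatoma cells were transiently transfected with cis-promoter reporter constructs, they were exposed to test chemicals for 24 hours. Reporter RNA was then reverse-transcribed, PCR-amplified, FAM-labeled, HpaI-digested and quantified by capillary electrophoresis.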

[13] = ATG_RORE_CIS: Attagene CIS-FACTORIAL HepG2 Assay for human RAR-related Orphan Receptor Element (RORE) (AID 2282959); details: HepG2 Attagene cis-factorial RORE reporter, mRNA; actives raise or lower the signal
Outline: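 Measured here: transcript induction of a cis-regulated reporter in HepG2 cells transiently transfected via FuGene 6. After 24 h, RNA was processed by RT-PCR and fluorescent capillary electrophoresis; DMSO defined baseline activity.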

[14] = ATG_Sox_CIS: Attagene CIS-FACTORIAL HepG2 Assay for human SRY-box transcription factor (SOX) (AID 2282960); details: HepG2 Attagene cis-factorial SOX reporter, mRNA; actives raise or lower the signal
Outline: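 Using transiently transfected HepG2 cells, reporter transcription driven by cis elements was assessed 24 h after dosing. Signal was fluorescence of capillary-separated RT-PCR products, with DMSO defining baseline activity.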

[15] = target: Transcription factor Sp1 (Homo sapiens) (UniProt P08047); assay: ATG_Sp1_CIS: Attagene CIS-FACTORIAL HepG2 Assay for human Specificity Protein 1 (Sp1) (AID 2282961); details: HepG2 Sp1 cis-reporter transcription, actives raise or lower the signal
Outline: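 After transient transfection of HepG2 cells with cis-promoter reporter units and 24 h chemical treatment, reporter transcripts were quantified by RT-PCR and capillary electrophoresis fluorescence. Gain- and loss-of-signal fitted against DMSO.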

[16] = ATG_SREBP_CIS: Attagene CIS-FACTORIAL HepG2 Assay for human Sterol Regulatory Element Binding (SREBP) (AID 2282962); details: HepG2 Attagene cis-factorial SREBP reporter, mRNA; actives raise or lower the signal
Outline: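 Readout: fluorescent reporter-transcript peaks resolved by capillary electrophoresis after RT-PCR. Cells were human HepG2 carrying transfected cis-promoter reporter constructs, dosed for 24 h. Gain or loss of signal was fitted against DMSO controls.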

[17] = target: Signal transducer and activator of transcription 3 (Homo sapiens) (UniProt P40763); assay: ATG_STAT3_CIS: Attagene CIS-FACTORIAL HepG2 Assay for human Signal Transducer and Activator of Transcription 3 (STAT3) (AID 2282963); details: HepG2, Attagene cis-factorial STAT3 reporter transcription; actives raise or lower the signal
Outline: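 Fluorescence intensity of 6-FAM-labelled reporter fragments, separated by capillary electrophoresis after RT-PCR, gave the signal. Cells were HepG2 transfected with cis-element reporter units and treated 24 h; fitting was bidirectional relative to DMSO.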

[18] = ATG_TA_CIS: Attagene CIS-FACTORIAL HepG2 Assay for human TA Basal Promoter (AID 2282964); details: HepG2 Attagene CIS-factorial TA basal promoter reporter; actives raise or lower the signal
Outline: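 Cis-factorial format in HepG2: reporters report endogenous factors, not chimeric Gal4 fusions. After 24 h treatment, reporter transcripts were measured by RT-PCR-capillary electrophoresis fluorescence, analysed bidirectionally versus DMSO.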

[19] = ATG_GRE_CIS: Attagene CIS-FACTORIAL HepG2 Assay for human Glucocorticoid Response Elements (GRE) (AID 2282947); details: HepG2 GRE cis-reporter, Attagene multiplex mRNA; actives raise or lower the signal
Outline: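 Fluorescence intensity of reporter-specific cDNA fragments, separated by capillary electrophoresis, provides the signal. Constructs carry cis-regulating promoters in transiently transfected HepG2 liver cells; 24 h incubation; fitting is bidirectional against DMSO.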

Measured: AC50

Sequence of Hypoxia-inducible factor 1-alpha (Homo sapiens) (Q16665 whole entry, looked up): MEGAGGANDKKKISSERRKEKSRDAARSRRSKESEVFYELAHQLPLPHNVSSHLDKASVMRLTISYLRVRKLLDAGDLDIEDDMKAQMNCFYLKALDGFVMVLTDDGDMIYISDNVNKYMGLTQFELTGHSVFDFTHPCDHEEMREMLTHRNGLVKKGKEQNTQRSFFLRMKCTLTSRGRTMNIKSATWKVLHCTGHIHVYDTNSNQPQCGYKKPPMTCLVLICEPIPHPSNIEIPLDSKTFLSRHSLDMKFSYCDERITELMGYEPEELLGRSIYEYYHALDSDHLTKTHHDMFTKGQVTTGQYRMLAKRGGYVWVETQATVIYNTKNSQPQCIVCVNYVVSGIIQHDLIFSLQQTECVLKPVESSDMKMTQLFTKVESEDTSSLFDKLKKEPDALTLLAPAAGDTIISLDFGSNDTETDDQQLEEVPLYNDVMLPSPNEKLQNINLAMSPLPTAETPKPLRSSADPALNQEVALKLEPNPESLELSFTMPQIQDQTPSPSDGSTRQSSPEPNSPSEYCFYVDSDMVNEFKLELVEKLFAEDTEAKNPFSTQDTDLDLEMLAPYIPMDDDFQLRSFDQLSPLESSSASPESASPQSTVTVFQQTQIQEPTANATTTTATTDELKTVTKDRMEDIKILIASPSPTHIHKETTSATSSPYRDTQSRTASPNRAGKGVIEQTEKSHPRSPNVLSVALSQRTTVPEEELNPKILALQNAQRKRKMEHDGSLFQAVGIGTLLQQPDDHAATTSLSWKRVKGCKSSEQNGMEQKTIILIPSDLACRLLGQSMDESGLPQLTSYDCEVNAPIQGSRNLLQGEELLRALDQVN
Sequence of Signal transducer and activator of transcription 3 (Homo sapiens) (P40763 whole entry, looked up, the tested form may be a part): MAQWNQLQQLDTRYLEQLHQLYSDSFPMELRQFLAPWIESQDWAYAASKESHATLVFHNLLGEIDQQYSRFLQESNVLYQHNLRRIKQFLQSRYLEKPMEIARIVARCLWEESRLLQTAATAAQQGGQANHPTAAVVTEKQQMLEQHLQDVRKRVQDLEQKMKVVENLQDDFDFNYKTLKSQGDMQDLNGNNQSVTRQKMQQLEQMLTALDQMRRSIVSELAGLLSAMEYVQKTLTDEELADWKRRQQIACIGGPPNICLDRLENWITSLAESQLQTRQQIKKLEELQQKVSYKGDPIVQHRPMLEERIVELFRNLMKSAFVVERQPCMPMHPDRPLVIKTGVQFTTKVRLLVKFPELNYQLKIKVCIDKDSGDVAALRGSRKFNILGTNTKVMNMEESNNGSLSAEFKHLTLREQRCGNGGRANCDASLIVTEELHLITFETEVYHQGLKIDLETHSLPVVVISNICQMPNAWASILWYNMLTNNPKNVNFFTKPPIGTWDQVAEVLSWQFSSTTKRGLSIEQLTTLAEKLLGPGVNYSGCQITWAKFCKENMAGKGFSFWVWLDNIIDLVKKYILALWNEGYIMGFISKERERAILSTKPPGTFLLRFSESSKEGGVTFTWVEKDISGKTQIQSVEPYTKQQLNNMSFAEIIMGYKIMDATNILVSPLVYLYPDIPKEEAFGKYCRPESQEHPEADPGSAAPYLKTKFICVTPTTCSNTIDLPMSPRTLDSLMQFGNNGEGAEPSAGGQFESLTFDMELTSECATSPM
Sequence of Transcription factor Sp1 (Homo sapiens) (P08047 whole entry, looked up): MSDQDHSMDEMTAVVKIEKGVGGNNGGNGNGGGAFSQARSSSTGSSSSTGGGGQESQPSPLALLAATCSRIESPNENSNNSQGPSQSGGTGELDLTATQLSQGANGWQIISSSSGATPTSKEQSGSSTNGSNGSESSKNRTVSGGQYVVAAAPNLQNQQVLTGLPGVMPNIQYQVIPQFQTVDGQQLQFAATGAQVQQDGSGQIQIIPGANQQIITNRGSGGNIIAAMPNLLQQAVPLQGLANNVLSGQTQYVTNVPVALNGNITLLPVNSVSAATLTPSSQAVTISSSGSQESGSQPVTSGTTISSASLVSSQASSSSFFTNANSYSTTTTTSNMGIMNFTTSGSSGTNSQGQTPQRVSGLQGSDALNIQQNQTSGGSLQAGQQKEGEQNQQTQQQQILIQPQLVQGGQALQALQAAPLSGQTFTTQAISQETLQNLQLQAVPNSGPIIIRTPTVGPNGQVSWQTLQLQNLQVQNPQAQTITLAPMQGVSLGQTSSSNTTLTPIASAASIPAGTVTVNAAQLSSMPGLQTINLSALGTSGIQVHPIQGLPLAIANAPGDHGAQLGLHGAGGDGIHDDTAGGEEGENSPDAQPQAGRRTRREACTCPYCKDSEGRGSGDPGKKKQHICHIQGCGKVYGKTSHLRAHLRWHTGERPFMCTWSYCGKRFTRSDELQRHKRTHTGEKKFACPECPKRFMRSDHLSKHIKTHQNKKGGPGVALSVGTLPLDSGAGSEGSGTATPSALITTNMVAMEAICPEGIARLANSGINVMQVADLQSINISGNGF
Sequence of Paired box protein Pax-6 (Homo sapiens) (P26367 whole entry, looked up): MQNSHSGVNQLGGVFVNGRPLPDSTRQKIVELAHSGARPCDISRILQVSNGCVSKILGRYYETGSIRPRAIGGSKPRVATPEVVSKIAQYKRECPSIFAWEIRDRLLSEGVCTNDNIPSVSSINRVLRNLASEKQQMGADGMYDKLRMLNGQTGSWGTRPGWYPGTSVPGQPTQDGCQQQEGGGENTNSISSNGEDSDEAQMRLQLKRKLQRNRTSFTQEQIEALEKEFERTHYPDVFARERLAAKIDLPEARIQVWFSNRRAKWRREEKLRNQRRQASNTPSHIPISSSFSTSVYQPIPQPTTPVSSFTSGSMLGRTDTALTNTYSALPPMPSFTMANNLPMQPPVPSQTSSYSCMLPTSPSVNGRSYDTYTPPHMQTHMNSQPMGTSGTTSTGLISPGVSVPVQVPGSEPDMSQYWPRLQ
Sequence of Hepatocyte nuclear factor 6 (Homo sapiens) (Q9UBC0 whole entry, looked up, the tested form may be a part): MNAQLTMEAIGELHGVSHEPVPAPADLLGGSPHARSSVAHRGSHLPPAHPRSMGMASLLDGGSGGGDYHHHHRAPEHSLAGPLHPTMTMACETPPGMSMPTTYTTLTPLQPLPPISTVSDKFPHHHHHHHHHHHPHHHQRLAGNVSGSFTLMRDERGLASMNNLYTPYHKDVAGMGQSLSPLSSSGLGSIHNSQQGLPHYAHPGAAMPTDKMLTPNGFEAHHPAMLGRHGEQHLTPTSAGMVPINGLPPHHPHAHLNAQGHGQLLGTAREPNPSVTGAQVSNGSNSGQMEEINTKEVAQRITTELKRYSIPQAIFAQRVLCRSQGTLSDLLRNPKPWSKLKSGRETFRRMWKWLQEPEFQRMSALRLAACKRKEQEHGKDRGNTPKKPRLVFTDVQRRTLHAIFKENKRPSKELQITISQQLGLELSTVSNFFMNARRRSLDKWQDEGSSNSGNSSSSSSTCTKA
Sequence of Heat shock factor protein 1 (Homo sapiens) (Q00613 whole entry, looked up): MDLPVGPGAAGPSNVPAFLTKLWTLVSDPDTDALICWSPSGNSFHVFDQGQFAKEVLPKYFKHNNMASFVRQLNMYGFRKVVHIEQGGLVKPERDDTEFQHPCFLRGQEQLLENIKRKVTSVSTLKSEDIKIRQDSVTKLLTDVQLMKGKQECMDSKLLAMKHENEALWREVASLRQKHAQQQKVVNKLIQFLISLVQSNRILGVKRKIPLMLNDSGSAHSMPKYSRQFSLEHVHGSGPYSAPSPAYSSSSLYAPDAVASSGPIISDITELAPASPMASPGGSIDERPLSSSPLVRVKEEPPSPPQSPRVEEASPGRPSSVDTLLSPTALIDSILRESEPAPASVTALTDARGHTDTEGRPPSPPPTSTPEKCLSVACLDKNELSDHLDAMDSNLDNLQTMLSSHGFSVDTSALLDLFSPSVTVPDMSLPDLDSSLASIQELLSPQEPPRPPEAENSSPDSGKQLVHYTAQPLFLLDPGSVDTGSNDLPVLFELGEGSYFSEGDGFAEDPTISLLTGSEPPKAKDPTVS

C=CCc1ccc(O)c(OC)c1
not listed: [19]
inactive: all other assays above

C[C@]12C=CC(=O)C=C1CC[C@@H]1[C@@H]2C(=O)C[C@@]2(C)[C@H]1CC[C@]2(O)C(=O)CO
active: [11] 55.6 µM
not listed: [8] | [12] | [15] | [19]
inactive: all other assays above

COc1cccc2c1C(=O)c1c(O)c3c(c(O)c1C2=O)C[C@@](O)(C(=O)CO)C[C@@H]3O[C@H]1C[C@H](N)[C@H](O)[C@H](C)O1
active: [1] 1.25 µM | [19] 0.942 µM | [2] 1.63 µM | [5] 1.23 µM | [16] 0.909 µM
not listed: [4] | [8]
inactive: all other assays above

CCNc1cccc(C)c1
active: [5] 60.8 µM
not listed: [4] | [6] | [15] | [19]
inactive: all other assays above

CCCCCCC(=O)OCC
active: [11] 30.1 µM
not listed: [6] | [19]
inactive: all other assays above

c1cc(-c2ccncc2)ccn1
not listed: [4] | [6] | [15]
inactive: all other assays above

CC1=C(/C=C/C(C)=C/C=C/C(C)=C/CO)C(C)(C)CCC1
active: [7] 197 µM | [8] 106 µM | [10] 49.1 µM | [11] 0.464 µM | [12] 47.6 µM | [13] 27.9 µM
not listed: [4] | [6] | [19]
inactive: all other assays above

CCOc1ccc2c(c1)C(C)=CC(C)(C)N2
active: [7] 152 µM | [10] 100 µM | [11] 1.91 µM | [12] 78.8 µM | [13] 100 µM | [18] 100 µM
not listed: [5] | [6] | [8] | [15] | [19]
inactive: all other assays above

Clc1cc(Cl)c(Cl)cc1Cl
not listed: [4] | [6] | [9]
inactive: all other assays above

CC=Cc1ccc(O)c(OC)c1
active: [11] 26.1 µM
not listed: [6] | [8] | [15] | [19]
inactive: all other assays above

CCCCCCCCCCCCCCCCCC(=O)O
not listed: [6] | [9] | [12] | [15] | [19]
inactive: all other assays above

Cc1cccc(Nc2cc(Cl)nc(SCC(=O)O)n2)c1C
active: [11] 29.8 µM
not listed: [4] | [5] | [12]
inactive: all other assays above

Cc1ccc2ncccc2c1
not listed: [4] | [6]
inactive: all other assays above

COc1ccc(S(=O)(=O)N2C(=O)[C@@](c3ccccc3OC)(N3C[C@H](O)C[C@H]3C(=O)N(C)C)c3cc(Cl)ccc32)c(OC)c1
inactive: [6] | [15] | [16] | [17]
active: [1] 125 µM | [19] 147 µM | [2] 49.9 µM | [3] 133 µM | [5] 25.2 µM | [7] 149 µM | [9] 17.1 µM | [10] 64.1 µM | [11] 0.0584 µM | [12] 76.8 µM | [13] 28.5 µM | [14] 122 µM | [18] 46.6 µM
